Test results published in PubChem BioAssay (NCI).
Values joined by “and” are separate entries in the source; they are usually repeats but may differ in a detail not shown here. Equal values may be shown once. The panel holds about 83,000 compounds, 20% with a hit somewhere; the sample as a whole holds those more often.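 Values shown are percent growth following 48 h exposure of cells in 96-well plates to a single concentration of compound; below 10 was considered active.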 Active and inactive are the calls of the source.

Assays:
Test in all cases: NCI-60 one-dose screen, 48 h (100 = growth as untreated, 0 = no growth, -100 = all killed)
RPMI-8226 leukemia = test system: RPMI-8226 leukemia
OVCAR-8 ovarian = test system: OVCAR-8 ovarian
OVCAR-5 ovarian = test system: OVCAR-5 ovarian
OVCAR-4 ovarian = test system: OVCAR-4 ovarian
SK-OV-3 ovarian = test system: SK-OV-3 ovarian
IGROV1 ovarian = test system: IGROV1 ovarian
OVCAR-3 ovarian = test system: OVCAR-3 ovarian
HS 578T breast = test system: HS 578T breast
NCI/ADR-RES ovarian = test system: NCI/ADR-RES ovarian
SR leukemia = settings: 10 µM unless noted

Measured: growth

CC/C(=C(/c1ccc(O)cc1)c1ccc(OCCN(C)C(=O)COCCOCCNC(=O)c2ccc3c(c2)CN([C@@H]2CCC(=O)NC2=O)C3=O)cc1)c1ccccc1
inactive: RPMI-8226 leukemia; 1 µM 99.6% | RPMI-8226 leukemia; 10 µM 78.5% | OVCAR-8 ovarian; 1 µM 102% | OVCAR-8 ovarian; 10 µM 61.1% | OVCAR-5 ovarian; 1 µM 96% | OVCAR-5 ovarian; 10 µM 86.8% | OVCAR-4 ovarian; 1 µM 103% | OVCAR-4 ovarian; 10 µM 93% | SK-OV-3 ovarian; 1 µM 91.1% | SK-OV-3 ovarian; 10 µM 92.8% | IGROV1 ovarian; 1 µM 63.1% | IGROV1 ovarian; 10 µM 37.6% | OVCAR-3 ovarian; 1 µM 99.1% | OVCAR-3 ovarian; 10 µM 95.8% | HS 578T breast; 1 µM 70.9% | HS 578T breast; 10 µM 53.9% | NCI/ADR-RES ovarian; 1 µM 106% | NCI/ADR-RES ovarian; 10 µM 102%

Nc1nnc(-c2cncc(Br)c2)c(-c2c[nH]c3ccc(Cl)cc23)n1
inactive: SR leukemia 54.1% | RPMI-8226 leukemia; 10 µM unless noted 48.5% | OVCAR-8 ovarian; 10 µM unless noted 89.8% | OVCAR-4 ovarian; 10 µM unless noted 56.2% | SK-OV-3 ovarian; 10 µM unless noted 103% | IGROV1 ovarian; 10 µM unless noted 68.6% | OVCAR-3 ovarian; 10 µM unless noted 100% | HS 578T breast; 10 µM unless noted 76.6% | NCI/ADR-RES ovarian; 10 µM unless noted 63.5%

CC/C(=C(/c1ccc(O)cc1)c1ccc(OCCN(C)C(=O)CCOCCNC(=O)Cc2ccc3c(c2)CN([C@@H]2CCC(=O)NC2=O)C3=O)cc1)c1ccccc1
inactive: RPMI-8226 leukemia; 1 µM 88% | RPMI-8226 leukemia; 10 µM 78.3% | OVCAR-8 ovarian; 1 µM 87.8% | OVCAR-8 ovarian; 10 µM 34.7% | OVCAR-5 ovarian; 1 µM 97.5% | OVCAR-5 ovarian; 10 µM 86.7% | OVCAR-4 ovarian; 1 µM 102% | OVCAR-4 ovarian; 10 µM 75.7% | SK-OV-3 ovarian; 1 µM 88.7% | SK-OV-3 ovarian; 10 µM 79.6% | IGROV1 ovarian; 1 µM 57.5% | IGROV1 ovarian; 10 µM 30.4% | OVCAR-3 ovarian; 1 µM 102% | OVCAR-3 ovarian; 10 µM 68.4% | HS 578T breast; 1 µM 61.4% | HS 578T breast; 10 µM 30.4% | NCI/ADR-RES ovarian; 1 µM 109% | NCI/ADR-RES ovarian; 10 µM 99.6%

COc1cccc(-c2ccc(/C=N/NC(=O)c3[nH]c4ccc(Br)cc4c3-c3ccccc3)s2)c1
inactive: OVCAR-4 ovarian; 10 µM unless noted 31.7% | SK-OV-3 ovarian; 10 µM unless noted 22.1% | HS 578T breast; 10 µM unless noted 17.8%
active: SR leukemia 6.57% | RPMI-8226 leukemia; 10 µM unless noted -22.9% | OVCAR-8 ovarian; 10 µM unless noted 0.0466% | IGROV1 ovarian; 10 µM unless noted 8.09% | OVCAR-3 ovarian; 10 µM unless noted -40.5% | NCI/ADR-RES ovarian; 10 µM unless noted -50.1%

COC(=O)c1cc(C(=O)CBr)n2c1ccc1c3ccccc3ccc12
active: SR leukemia 2.25%
inactive: RPMI-8226 leukemia; 10 µM unless noted 38.7% | OVCAR-8 ovarian; 10 µM unless noted 31.3% | OVCAR-4 ovarian; 10 µM unless noted 101% | SK-OV-3 ovarian; 10 µM unless noted 62% | IGROV1 ovarian; 10 µM unless noted 33.5% | OVCAR-3 ovarian; 10 µM unless noted 103% | HS 578T breast; 10 µM unless noted 61% | NCI/ADR-RES ovarian; 10 µM unless noted 57.4%

NC1(c2ccc(-c3ccc4ncnc(NCc5ccccc5)c4c3)cn2)COC1
inactive: SR leukemia 101% and 92.4% | RPMI-8226 leukemia; 10 µM unless noted 117% and 110% | OVCAR-8 ovarian; 10 µM unless noted 113% and 117% | OVCAR-4 ovarian; 10 µM unless noted 106% and 109% | SK-OV-3 ovarian; 10 µM unless noted 143% and 109% | IGROV1 ovarian; 10 µM unless noted 116% and 108% | OVCAR-3 ovarian; 10 µM unless noted 106% and 74.8% | HS 578T breast; 10 µM unless noted 105% | NCI/ADR-RES ovarian; 10 µM unless noted 104% and 107%

O=C(c1ccc(O)cc1)C1[C@H](c2ccccc2Br)[C@@H](c2ccccc2)NC12C(=O)Nc1ccccc12 (stereo not given in full)
inactive: RPMI-8226 leukemia; 10 µM unless noted 31.4% | OVCAR-8 ovarian; 10 µM unless noted 30.2% | OVCAR-5 ovarian; 10 µM unless noted 56.7% | OVCAR-4 ovarian; 10 µM unless noted 48.3% | SK-OV-3 ovarian; 10 µM unless noted 70.5% | IGROV1 ovarian; 10 µM unless noted 26.6% | OVCAR-3 ovarian; 10 µM unless noted 20.7% | HS 578T breast; 10 µM unless noted 49.1% | NCI/ADR-RES ovarian; 10 µM unless noted 53.1%

O=C(CSc1nc2ccccc2c(=O)[nH]1)Nc1ccccc1C(=O)O
inactive: SR leukemia 95.2% | RPMI-8226 leukemia; 10 µM unless noted 102% | OVCAR-8 ovarian; 10 µM unless noted 109% | OVCAR-4 ovarian; 10 µM unless noted 109% | SK-OV-3 ovarian; 10 µM unless noted 90.7% | IGROV1 ovarian; 10 µM unless noted 109% | OVCAR-3 ovarian; 10 µM unless noted 106% | HS 578T breast; 10 µM unless noted 79.3% | NCI/ADR-RES ovarian; 10 µM unless noted 103%

COc1ccc(-c2cc(-c3cc(OC)c(OC)c(OC)c3)[nH]c(=O)c2C#N)cc1
inactive: SR leukemia 80.8% | RPMI-8226 leukemia; 10 µM unless noted 72.2% | OVCAR-8 ovarian; 10 µM unless noted 13.4% | SK-OV-3 ovarian; 10 µM unless noted 30.7% | IGROV1 ovarian; 10 µM unless noted 36.7% | OVCAR-3 ovarian; 10 µM unless noted 102% | HS 578T breast; 10 µM unless noted 24.2% | NCI/ADR-RES ovarian; 10 µM unless noted 42.2%
active: OVCAR-4 ovarian; 10 µM unless noted 7.74%

CC1=C(C(=O)OC(C)C)C(c2ccc(O)cc2)NC(=O)N1 (stereo not given)
inactive: RPMI-8226 leukemia; 10 µM unless noted 98.9% | OVCAR-8 ovarian; 10 µM unless noted 108% | OVCAR-4 ovarian; 10 µM unless noted 100% | SK-OV-3 ovarian; 10 µM unless noted 106% | IGROV1 ovarian; 10 µM unless noted 109% | OVCAR-3 ovarian; 10 µM unless noted 108% | HS 578T breast; 10 µM unless noted 99.8% | NCI/ADR-RES ovarian; 10 µM unless noted 99.8%

C[C@@H]1[C@H]2C[C@@H](C[C@H]1NCc1nc3ccccc3n1C1CCCCCC1)C2(C)C
inactive: SR leukemia 15.4% | RPMI-8226 leukemia; 10 µM unless noted 27.6% | OVCAR-8 ovarian; 10 µM unless noted 75.1% | OVCAR-4 ovarian; 10 µM unless noted 72.4% | SK-OV-3 ovarian; 10 µM unless noted 90.4% | IGROV1 ovarian; 10 µM unless noted 75.8% | OVCAR-3 ovarian; 10 µM unless noted 64.5% | HS 578T breast; 10 µM unless noted 80.2% | NCI/ADR-RES ovarian; 10 µM unless noted 25.9%

CC/C(=C(/c1ccc(O)cc1)c1ccc(OCCN(C)C(=O)COCCOCCNC(=O)Cc2ccc3c(c2)CN([C@@H]2CCC(=O)NC2=O)C3=O)cc1)c1ccccc1
inactive: RPMI-8226 leukemia; 1 µM 90.3% | RPMI-8226 leukemia; 10 µM 72% | OVCAR-8 ovarian; 1 µM 93.9% | OVCAR-8 ovarian; 10 µM 21.9% | OVCAR-4 ovarian; 1 µM 101% | OVCAR-4 ovarian; 10 µM 59.2% | SK-OV-3 ovarian; 1 µM 86.1% | SK-OV-3 ovarian; 10 µM 71.6% | IGROV1 ovarian; 1 µM 50% | IGROV1 ovarian; 10 µM 17.8% | OVCAR-3 ovarian; 1 µM 95.6% | OVCAR-3 ovarian; 10 µM 61.3% | HS 578T breast; 1 µM 64.8% | HS 578T breast; 10 µM 19.1% | NCI/ADR-RES ovarian; 1 µM 103% | NCI/ADR-RES ovarian; 10 µM 107%

CN(C)c1ccc(/C=C/c2n(Cc3ccc4ccccc4c3)c3ccccc3[n+]2Cc2ccc3ccccc3c2)cc1
active: SR leukemia -29.3% | RPMI-8226 leukemia; 10 µM unless noted -36.7% | OVCAR-8 ovarian; 10 µM unless noted -31.3% | OVCAR-4 ovarian; 10 µM unless noted -79% | SK-OV-3 ovarian; 10 µM unless noted -80.3% | OVCAR-3 ovarian; 10 µM unless noted -45.2% | HS 578T breast; 10 µM unless noted -46.3% | NCI/ADR-RES ovarian; 10 µM unless noted -80.7%

CC/C(=C(\c1ccc(O)cc1)c1ccc(OCCN(C)C(=O)COCCNC(=O)Cc2ccc3c(c2)CN([C@@H]2CCC(=O)NC2=O)C3=O)cc1)c1ccccc1
inactive: RPMI-8226 leukemia; 1 µM 83.7% | RPMI-8226 leukemia; 10 µM 51.8% | OVCAR-8 ovarian; 1 µM 67.7% | OVCAR-8 ovarian; 10 µM 15.1% | OVCAR-5 ovarian; 1 µM 94.7% | OVCAR-5 ovarian; 10 µM 65.5% | OVCAR-4 ovarian; 1 µM 91.3% | OVCAR-4 ovarian; 10 µM 38.7% | SK-OV-3 ovarian; 1 µM 81% | SK-OV-3 ovarian; 10 µM 57.8% | IGROV1 ovarian; 1 µM 38.5% | OVCAR-3 ovarian; 1 µM 85.9% | OVCAR-3 ovarian; 10 µM 54.8% | HS 578T breast; 1 µM 48.7% | NCI/ADR-RES ovarian; 1 µM 105% | NCI/ADR-RES ovarian; 10 µM 98.7%
active: IGROV1 ovarian; 10 µM 9.45% | HS 578T breast; 10 µM 7.64%

O=C(NN1C(=O)/C(=C/C=C/c2ccc([N+](=O)[O-])o2)SC1=S)c1ccc(O)cc1
active: SR leukemia -7.52% | RPMI-8226 leukemia; 10 µM unless noted -26.1% | OVCAR-8 ovarian; 10 µM unless noted -70.9% | OVCAR-4 ovarian; 10 µM unless noted -99.8% | SK-OV-3 ovarian; 10 µM unless noted -98.9% | IGROV1 ovarian; 10 µM unless noted -95.6% | OVCAR-3 ovarian; 10 µM unless noted -88.6% | HS 578T breast; 10 µM unless noted -1.61% | NCI/ADR-RES ovarian; 10 µM unless noted -22.3%

CCC1(OC(=O)c2ccccc2SSCCOC(=O)CCCCC2SCC3NC(=O)NC32)C(=O)OCc2c1cc1n(c2=O)Cc2cc3ccccc3nc2-1 (stereo not given)
active: SR leukemia 3.84%
inactive: RPMI-8226 leukemia; 10 µM unless noted 33.1% | OVCAR-8 ovarian; 10 µM unless noted 37.4% | OVCAR-4 ovarian; 10 µM unless noted 66% | SK-OV-3 ovarian; 10 µM unless noted 46.3% | OVCAR-3 ovarian; 10 µM unless noted 72.7% | HS 578T breast; 10 µM unless noted 82.9% | NCI/ADR-RES ovarian; 10 µM unless noted 24.2%

CN(C)c1nc(NCCNS(=O)(=O)c2ccc(C(=O)/C=C/c3ccc(C(F)(F)F)cc3)cc2)nc(N2CCOCC2)n1
inactive: OVCAR-4 ovarian; 10 µM unless noted 56.5% | SK-OV-3 ovarian; 10 µM unless noted 76.2% | HS 578T breast; 10 µM unless noted 67.8%
active: SR leukemia -23% | RPMI-8226 leukemia; 10 µM unless noted -44.2% | OVCAR-8 ovarian; 10 µM unless noted 1.73% | IGROV1 ovarian; 10 µM unless noted -93.9% | OVCAR-3 ovarian; 10 µM unless noted -43% | NCI/ADR-RES ovarian; 10 µM unless noted -31.5%

COc1cccc(C(N)=Nc2ccc(OCCCCCCCCn3cncn3)cc2)c1
inactive: SR leukemia 10.4% | RPMI-8226 leukemia; 10 µM unless noted 14.2% | OVCAR-5 ovarian; 10 µM unless noted 29.6% | OVCAR-4 ovarian; 10 µM unless noted 55.5% | SK-OV-3 ovarian; 10 µM unless noted 41.7% | IGROV1 ovarian; 10 µM unless noted 27.3% | HS 578T breast; 10 µM unless noted 37.2%

O=C1/C(=C/c2cnc(-c3ccccc3)s2)SC(=S)N1Cc1ccc2c(c1)OCO2
inactive: SR leukemia 67.5% | RPMI-8226 leukemia; 10 µM unless noted 110% | OVCAR-8 ovarian; 10 µM unless noted 67.6% | OVCAR-4 ovarian; 10 µM unless noted 77.5% | SK-OV-3 ovarian; 10 µM unless noted 35.6% | IGROV1 ovarian; 10 µM unless noted 64.2% | OVCAR-3 ovarian; 10 µM unless noted 97.6% | HS 578T breast; 10 µM unless noted 31.5% | NCI/ADR-RES ovarian; 10 µM unless noted 77.2%
